Records with an inconclusive call do not appear. Activity calls are given as the source filed them. Unless noted, calls follow the shape of the dose curve; as a rule, active = well fitted curve in the direction sought with a large enough effect; inconclusive = small, poorly fitted or top-dose-only effect, or another doubt; inactive = no such curve, though single readings can be large; an effect the other way counts as inactive or inconclusive.
Columns and labels:
[1] = biological target: Lysosomal acid glucosylceramidase (Homo sapiens) (UniProt P04062); test: Glucocerebrosidase-p2 (AID 348; in the data active = potency below about 10 µM; also: potency is read from the fitted curve at half-maximal effect); settings: purified GBA, blue fluorogenic substrate, 40 min
Procedure, shortened: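 Normal human glucocerebrosidase (0.2 nM) with blue fluorogenic substrate (80 uM final) in citrate/phosphate pH 5.9 with 10mM sodium taurocholate, 0.01% tween-20; 40 min RT, NaOH/glycine stop; fluorescence Ex 365/Em 440; AC50 from a titration from 0.6 nM upwards.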

[2] = AP1 Signaling Pathway (AID 357; active = well fitted curve in either direction with a large enough effect, not every such curve was filed as active;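 also: ME-180 reporter cells stimulated with EGF at its EC50 level; % is scaled to controls: 0 for no effect and ±100 for the full control effect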); settings: ME-180 AP-1-bla reporter, EGF-induced, beta-lactamase ratio, 5 h; at 7.69 µM (top of the series) unless noted
Procedure, shortened: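 A ratiometric CCF4 readout (405 nm excitation; 460 and 530 nm emission) quantified AP-1-driven beta-lactamase in ME-180 cells after 5 h with compound and EC50 EGF; AC50 values were derived for activators and inhibitors.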

[3] = biological target: Cytochrome P450 1A2 (Homo sapiens) (UniProt P05177); test: p450-cyp1a2 (AID 410; calls by dose curve; also: potency is read from the fitted curve at half-maximal effect;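 as to activity change, negative = inhibition: -100% = full effect of reference inhibitor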); settings: recombinant CYP1A2, luciferin-ME demethylation, luminescence; series mostly up to 57 µM
Procedure, shortened: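 Luminescent demethylation readout: Luciferin-ME (100uM, equal to Km) turned over by 20nM CYP1A2 for 60 min at room temperature after NADPH regeneration addition, following 10 min compound preincubation. Normalization used 57 uM furafylline as full inhibition.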

[4] = Stat Signaling Pathway (AID 446; active = well fitted curve in either direction with a large enough effect, not every such curve was filed as active;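 also: ME-180 cervical cancer cells given 40 pM IL-6 alongside compound; SIE-controlled beta-lactamase reporter measured as 460/530 nm FRET emission ratio; % is scaled to controls: 0 for no effect and ±100 for the full control effect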); settings: ME-180 SIE beta-lactamase reporter, IL-6 stimulated, 5 h; at 7.69 µM (top of the series) unless noted
Procedure, shortened: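 Normalization used AC90 stimulation (300 pM IL-6) and AC90 inhibition (125 nM pan-JAK inhibitor at 40 pM IL-6). The underlying signal is SIE-driven beta-lactamase in ME-180 cells after 5 h IL-6 exposure with compound.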

[5] = biological target: Glucocorticoid receptor (Homo sapiens) (UniProt P04150); test: GR-GFP Redistribution (AID 450;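 active = compounds whose dose series gives a full or clear partial fitted curve of increased nuclear translocation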; also: potency is read from the fitted curve at half-maximal effect); settings: U2OS GR-GFP nuclear translocation, laser cytometry, 2 h
[6] = biological target: Glucocorticoid receptor (Homo sapiens) (UniProt P04150); test: GR-EFC Redistribution (AID 451; calls by dose curve; also: potency is read from the fitted curve at half-maximal effect); settings: CHO-K1 GR-EFC translocation, beta-gal luminescence, 2 h
Procedure, shortened: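 CHO-K1 cells stably expressing nuclear-localized β-gal enzyme acceptor and GR fused C-terminally to the enzyme donor fragment; ligand-driven nuclear translocation restores β-gal by complementation. Compounds titrated up to 46 uM final, 2 h at 37 °C; luminescence read.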

[7] = biological target: Mitogen-activated protein kinase 10 (Mus musculus) (UniProt Q61831); test: JNK3 AlphaScreen Assay (AID 530; active = well fitted curve in either direction with a large enough effect, not every such curve was filed as active;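 also: kinase came from lysate of stimulated human HepG2 cells; signal reports phosphorylation of biotinylated GST-cJun 1-79 at Ser73 with 10 µM ATP; % is scaled to controls: 0 for no effect and ±100 for the full control effect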); settings: JNK3 lysate, c-Jun phosphorylation; series mostly up to 57.1 µM
Procedure, shortened: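 Phosphorylation of biotinylated GST-cJun(1-79) at Ser73 is measured by AlphaScreen proximity luminescence. Enzyme is JNK3 in HepG2 lysates activated with interleukin-1beta and tumor necrosis factor alpha; ATP is 10 uM final.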

[8] = biological target: 3',5'-cyclic-AMP phosphodiesterase 4B (Homo sapiens) (UniProt Q07343); test: qHTS Assay for Inhibitors of PDE-IV (AID 607; active = well fitted activation curve with a large enough effect in the main read-out, with a control signal flat, not every such curve was filed as active; also: % of control where 0% means no effect); settings: HEK293 ACTOne CNG channel cells, membrane potential fluorescence; series mostly up to 22.9 µM
Procedure, shortened: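 HEK293 ACTOne cells with CNG channel (1000/well), endogenous PDE4; membrane potential dye, compounds up to 22.9 uM final. Fluorescence Ex 535/Em 590; RO 20-1724 (100 uM final) as reference.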

[9] = biological target: Cytochrome P450 3A4 (Homo sapiens) (UniProt P08684); test: qHTS Assay for Inhibitors and Substrates of Cytochrome P450 3A4 (AID 884); settings: recombinant CYP3A4, Luciferin-PPXE luminescence; series mostly up to 57.1 µM; also: nearly all actives have a fitted effect of over 50% in size; also: potency is read from the fitted curve at half-maximal effect
Procedure, shortened: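 Luminescent readout of luciferin produced by CYP3A4 (20 nM) dealkylation of Luciferin-PPXE, 25 uM (its KM). NADPH-driven reaction ran 60 min at RT after 10 min compound preincubation; data scaled to 57 uM ketoconazole as 100% inhibition.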

[10] = biological target: Cytochrome P450 3A4 (Homo sapiens) (UniProt P08684); test: qHTS Assay for Activators of Cytochrome P450 3A4 (AID 885); settings: recombinant CYP3A4, Luciferin-PPXE luminescence, 60 min; series mostly up to 57.1 µM; also: nearly all actives have a fitted effect of over 65% in size
Procedure, shortened: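 Human CYP3A4 dealkylates Luciferin-PPXE to luciferin, which luciferase detection converts to light. Substrate was at its KM (25uM), buffer 200mM KPO4, reaction 60 min at RT.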

[11] = qHTS Assay for Identification of Small Molecule Agonists for Hypoxia Response Element Signaling Pathway (AID 914; active = well fitted activation curve with a large enough effect in the signal ratio, with a control signal flat, not every such curve was filed as active; the % refers to the signal ratio; also: % of control where 0% means no effect); settings: ME-180 (cervical carcinoma) HRE-bla reporter, beta-lactamase ratio, CoCl2, 17 h; activation: stronger effect = higher value
Procedure, shortened: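 HRE-bla ME-180 cells, overnight plating in Opti-MEM with 0.5% dialyzed FBS; cpd titration + EC50 CoCl2, 17 h, 37 degrees Celsius; CCF4 2.5 h RT; 460/530 nm ratio; AC50.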

[12] = qHTS Assay for Lipid Storage Modulators (AID 1519; calls by dose curve); settings: Drosophila S3 cells, BODIPY lipid droplet/cell ratio, laser cytometry, cells loaded with oleic acid; for activity change, negative = inhibition: at 57.5 µM (top of the series)
Procedure, shortened: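 Cells seeded at 5,000 per well were treated with compounds over a concentration series and loaded with oleic acid (400 uM, as added). Lipid droplet fluorescence (488 nm excitation, 500-530 nm channel) was read by laser-scanning cytometry and normalized to 20 uM Triacsin C.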

[13] = biological target: Dual specificity protein kinase CLK4 (Homo sapiens) (UniProt Q9HAZ1); test: qHTS Assay for Inhibitors of CDC-like Kinase 4 (ADP-Glo Assay) (AID 1771); settings: recombinant CLK4, ADP-Glo luminescence; series mostly up to 80 µM; also: nearly all actives have a fitted effect of over 70% in size; also: potency is read from the fitted curve at half-maximal effect
Procedure, shortened: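 ADP production was read by ADP-Glo luminescence after residual ATP depletion, following 1 h room-temperature reaction of 25 nM Clk4, 1 uM ATP and 100 uM RS peptide with MgCl2, EGTA, DTT and Triton X-100.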

[14] = biological target: Dual specificity protein kinase CLK4 (Homo sapiens) (UniProt Q9HAZ1); test: qHTS Assay for Inhibitors of CDC-like Kinase 4 (ADP-FP Assay) (AID 1795); settings: Transcreener ADP fluorescence polarization; series mostly up to 50 µM;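 also: recombinant human CLK4 phosphorylating RS repeat peptide at 1 µM ATP; % is scaled to controls: 0 for no effect and ±100 for the full control effect; nearly all actives have a fitted effect of over 60% in size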
Procedure, shortened: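 FP readout: Orange Transcreener ADP2 tracer (4 nM) plus ADP antibody, read after 30 min at room temperature. Kinase step: 6.25 nM Clk4, 100 uM RS peptide, 1 uM ATP, pH 7.5, 1 h.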

[15] = biological target: Ubiquitin carboxyl-terminal hydrolase 1 (Homo sapiens) (UniProt O94782); test: Inhibitors of USP1/UAF1: Pilot qHTS (AID 504865); settings: purified USP1/UAF1, Ub-rhodamine cleavage fluorescence; series mostly up to 54.9 µM;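 also: rhodamine fluorescence freed from ubiquitin-rhodamine substrate followed over time; top concentration of the series differs between compounds; % is scaled to controls: 0 for no effect and ±100 for the full control effect; nearly all actives have a fitted effect of over 35% in size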
Procedure, shortened: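 1nM USP1/UAF1 + cpd, 15 min RT; start w/ Ub-Rho 150nM final; kinetic FL 480/540 nm, 6 reads q60 s. Buffer 50mM HEPES pH 7.8, 0.5mM EDTA, 1mM TCEP, 0.01% Tween-20, 0.1 mg/ml BSA.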

[16] = NFAT Signaling Pathway (AID 444; active = well fitted curve in either direction with a large enough effect, not every such curve was filed as active;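 also: carbachol stimulus at about its EC50 of 1 µM final; % is scaled to controls: 0 for no effect and ±100 for the full control effect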); settings: Jurkat NFAT-bla M1, carbachol, beta-lactamase ratio, 5 h; at 7.69 µM (top of the series) unless noted
Procedure, shortened: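 Jurkat cells carrying an NFAT-driven β-lactamase reporter and co-transfected muscarinic M1 receptor were treated with compound plus carbachol (1 uM final, an EC50 level) for 5 h at 37 °C. CCF4 loading followed for 1 h at RT; 460/530 nm ratio gave %activity.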

[17] = biological target: Dual specificity protein kinase CLK4 (Homo sapiens) (UniProt Q9HAZ1); test: qHTS Assay for Inhibitors of CDC-like Kinase 4 (Kinase-Glo Assay) (AID 1770); settings: recombinant Clk4, Kinase-Glo ATP depletion luminescence; series mostly up to 66.7 µM; also: nearly all actives have a fitted effect of over 65% in size; also: potency is read from the fitted curve at half-maximal effect
Procedure, shortened: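 Readout: Kinase-Glo luminescence from ATP left after a 4.5 h room-temperature reaction of 25 nM Clk4 with 100 uM RS peptide and 1 uM ATP (final). Buffer: 25 mM Tris pH 7.5, 10 mM MgCl2.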

[18] = measured here: cell count channel max response
[19] = measured here: lipid channel max response

Sequence of Glucocorticoid receptor (Homo sapiens) (P04150 whole entry, looked up, the tested form may be a part): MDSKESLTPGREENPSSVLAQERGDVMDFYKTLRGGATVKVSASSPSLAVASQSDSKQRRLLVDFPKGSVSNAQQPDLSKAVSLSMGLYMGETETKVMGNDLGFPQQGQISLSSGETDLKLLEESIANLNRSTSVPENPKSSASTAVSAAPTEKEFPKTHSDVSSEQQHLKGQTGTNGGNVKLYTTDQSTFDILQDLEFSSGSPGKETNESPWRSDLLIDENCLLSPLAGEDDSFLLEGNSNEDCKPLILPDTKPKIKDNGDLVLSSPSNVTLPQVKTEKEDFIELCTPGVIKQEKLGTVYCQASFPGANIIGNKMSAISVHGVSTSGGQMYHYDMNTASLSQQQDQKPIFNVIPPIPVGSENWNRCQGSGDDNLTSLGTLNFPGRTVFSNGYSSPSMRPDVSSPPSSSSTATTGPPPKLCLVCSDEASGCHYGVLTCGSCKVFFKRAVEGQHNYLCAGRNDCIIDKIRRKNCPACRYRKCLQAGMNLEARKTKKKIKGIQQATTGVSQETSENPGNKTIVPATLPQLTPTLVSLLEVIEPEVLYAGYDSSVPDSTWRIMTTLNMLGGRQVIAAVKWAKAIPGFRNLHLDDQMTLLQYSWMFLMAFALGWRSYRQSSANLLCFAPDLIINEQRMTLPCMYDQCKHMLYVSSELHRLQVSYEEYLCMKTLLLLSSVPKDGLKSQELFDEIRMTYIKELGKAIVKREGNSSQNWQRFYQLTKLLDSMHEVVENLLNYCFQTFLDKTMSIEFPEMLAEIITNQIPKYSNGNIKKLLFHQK
Sequence of Lysosomal acid glucosylceramidase (Homo sapiens) (P04062 whole entry, looked up): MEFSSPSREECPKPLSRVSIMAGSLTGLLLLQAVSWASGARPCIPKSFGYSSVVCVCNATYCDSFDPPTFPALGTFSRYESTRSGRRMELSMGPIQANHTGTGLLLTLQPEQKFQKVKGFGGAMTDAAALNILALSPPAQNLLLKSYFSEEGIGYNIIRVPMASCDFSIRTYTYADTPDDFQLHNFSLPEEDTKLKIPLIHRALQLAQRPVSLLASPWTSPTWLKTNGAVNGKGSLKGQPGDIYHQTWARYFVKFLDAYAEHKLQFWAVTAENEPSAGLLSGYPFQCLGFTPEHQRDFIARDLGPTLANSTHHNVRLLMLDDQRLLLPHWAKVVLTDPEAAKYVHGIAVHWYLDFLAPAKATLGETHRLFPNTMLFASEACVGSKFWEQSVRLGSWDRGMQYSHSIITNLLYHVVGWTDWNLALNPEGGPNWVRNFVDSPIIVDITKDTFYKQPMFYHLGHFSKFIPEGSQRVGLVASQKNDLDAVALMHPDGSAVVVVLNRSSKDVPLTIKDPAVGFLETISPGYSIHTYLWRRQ
Sequence of Ubiquitin carboxyl-terminal hydrolase 1 (Homo sapiens) (O94782 whole entry, looked up): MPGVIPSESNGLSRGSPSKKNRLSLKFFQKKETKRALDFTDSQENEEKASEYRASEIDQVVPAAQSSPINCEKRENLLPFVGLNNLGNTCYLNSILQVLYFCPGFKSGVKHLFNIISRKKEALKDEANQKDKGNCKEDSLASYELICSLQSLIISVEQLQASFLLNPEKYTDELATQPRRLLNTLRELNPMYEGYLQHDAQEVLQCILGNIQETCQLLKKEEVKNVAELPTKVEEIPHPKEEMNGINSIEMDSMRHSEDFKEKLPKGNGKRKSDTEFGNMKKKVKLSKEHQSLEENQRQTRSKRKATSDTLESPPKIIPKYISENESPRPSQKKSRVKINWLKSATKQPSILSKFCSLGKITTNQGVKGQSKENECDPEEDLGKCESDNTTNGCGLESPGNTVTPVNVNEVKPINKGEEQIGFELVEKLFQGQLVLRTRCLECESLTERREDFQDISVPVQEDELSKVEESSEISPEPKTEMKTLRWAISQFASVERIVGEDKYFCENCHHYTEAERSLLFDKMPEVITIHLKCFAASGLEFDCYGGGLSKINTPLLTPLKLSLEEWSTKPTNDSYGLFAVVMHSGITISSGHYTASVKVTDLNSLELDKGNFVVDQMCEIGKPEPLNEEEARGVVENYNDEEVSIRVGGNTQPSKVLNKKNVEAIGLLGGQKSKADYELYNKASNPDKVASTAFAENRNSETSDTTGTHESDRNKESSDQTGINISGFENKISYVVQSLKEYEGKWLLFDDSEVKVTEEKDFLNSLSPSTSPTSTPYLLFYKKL
Sequence of Cytochrome P450 1A2 (Homo sapiens) (P05177 whole entry, looked up): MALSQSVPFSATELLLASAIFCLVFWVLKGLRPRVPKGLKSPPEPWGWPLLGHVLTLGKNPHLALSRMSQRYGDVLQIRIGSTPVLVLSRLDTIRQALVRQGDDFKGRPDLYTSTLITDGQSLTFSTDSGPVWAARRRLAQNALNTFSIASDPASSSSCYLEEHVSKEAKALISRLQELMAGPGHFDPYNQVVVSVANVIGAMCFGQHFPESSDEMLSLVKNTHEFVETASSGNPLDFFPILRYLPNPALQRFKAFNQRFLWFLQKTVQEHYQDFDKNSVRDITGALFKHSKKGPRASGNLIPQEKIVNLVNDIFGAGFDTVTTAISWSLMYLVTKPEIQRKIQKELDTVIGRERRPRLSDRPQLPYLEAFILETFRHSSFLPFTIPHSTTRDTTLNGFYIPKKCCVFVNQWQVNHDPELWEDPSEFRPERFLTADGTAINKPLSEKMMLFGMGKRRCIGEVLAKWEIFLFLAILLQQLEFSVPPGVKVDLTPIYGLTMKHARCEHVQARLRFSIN
Sequence of Dual specificity protein kinase CLK4 (Homo sapiens) (Q9HAZ1 whole entry, looked up): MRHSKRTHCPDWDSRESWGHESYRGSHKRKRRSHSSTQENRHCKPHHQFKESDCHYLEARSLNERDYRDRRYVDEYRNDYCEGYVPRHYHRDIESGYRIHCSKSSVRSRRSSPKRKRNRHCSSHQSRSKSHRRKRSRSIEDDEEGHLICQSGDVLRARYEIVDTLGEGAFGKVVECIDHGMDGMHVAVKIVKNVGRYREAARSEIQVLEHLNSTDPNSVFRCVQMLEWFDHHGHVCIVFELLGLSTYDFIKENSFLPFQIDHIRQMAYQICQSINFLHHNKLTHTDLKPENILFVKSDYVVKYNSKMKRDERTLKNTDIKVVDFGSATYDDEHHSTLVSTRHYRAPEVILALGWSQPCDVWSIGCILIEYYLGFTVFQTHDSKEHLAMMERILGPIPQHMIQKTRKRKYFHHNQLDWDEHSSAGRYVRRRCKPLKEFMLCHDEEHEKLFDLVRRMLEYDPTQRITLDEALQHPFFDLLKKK
Sequence of Cytochrome P450 3A4 (Homo sapiens) (P08684 whole entry, looked up): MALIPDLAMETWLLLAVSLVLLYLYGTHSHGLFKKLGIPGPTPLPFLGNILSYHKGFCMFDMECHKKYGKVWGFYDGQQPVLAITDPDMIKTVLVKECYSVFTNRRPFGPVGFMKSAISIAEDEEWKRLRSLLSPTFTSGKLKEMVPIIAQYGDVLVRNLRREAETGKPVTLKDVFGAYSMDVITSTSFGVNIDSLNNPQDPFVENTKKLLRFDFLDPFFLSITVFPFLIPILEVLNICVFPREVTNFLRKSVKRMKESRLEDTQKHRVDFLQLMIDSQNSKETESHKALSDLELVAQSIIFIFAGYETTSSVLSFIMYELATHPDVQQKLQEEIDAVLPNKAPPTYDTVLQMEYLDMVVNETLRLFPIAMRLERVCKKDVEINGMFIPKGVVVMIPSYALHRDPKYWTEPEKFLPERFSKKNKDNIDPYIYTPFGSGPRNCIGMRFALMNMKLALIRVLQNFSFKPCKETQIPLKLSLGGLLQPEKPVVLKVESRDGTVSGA
Sequence of 3',5'-cyclic-AMP phosphodiesterase 4B (Homo sapiens) (Q07343 whole entry, looked up): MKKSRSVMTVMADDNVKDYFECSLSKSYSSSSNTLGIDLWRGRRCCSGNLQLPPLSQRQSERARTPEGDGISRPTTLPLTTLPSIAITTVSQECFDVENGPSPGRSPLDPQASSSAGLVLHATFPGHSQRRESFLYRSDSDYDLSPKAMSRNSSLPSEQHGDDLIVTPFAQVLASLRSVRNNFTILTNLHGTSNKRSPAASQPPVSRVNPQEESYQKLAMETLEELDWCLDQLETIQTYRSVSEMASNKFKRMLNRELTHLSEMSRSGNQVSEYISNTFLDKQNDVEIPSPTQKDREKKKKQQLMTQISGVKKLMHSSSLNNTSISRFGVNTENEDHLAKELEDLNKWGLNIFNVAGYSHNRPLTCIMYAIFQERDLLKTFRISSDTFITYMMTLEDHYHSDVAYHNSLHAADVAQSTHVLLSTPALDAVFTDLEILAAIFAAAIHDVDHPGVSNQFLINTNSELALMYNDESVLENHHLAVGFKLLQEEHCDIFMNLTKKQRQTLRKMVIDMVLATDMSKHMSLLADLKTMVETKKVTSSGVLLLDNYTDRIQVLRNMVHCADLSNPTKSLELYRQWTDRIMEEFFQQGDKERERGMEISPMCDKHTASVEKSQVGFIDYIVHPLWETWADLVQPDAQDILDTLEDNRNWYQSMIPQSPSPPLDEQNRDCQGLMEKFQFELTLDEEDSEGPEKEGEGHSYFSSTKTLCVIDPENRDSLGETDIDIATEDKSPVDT

Structure (SMILES) | Potency [1] | activity change, negative = inhibition [2] | Potency [3] | activity, negative = inhibition [4] | Potency [5] | Potency [6] | Potency [7] | Potency [8] | Potency [9] | Potency [10] | activation [11] | activity change, negative = inhibition [12] | max response [12, 18] [%] | max response [12, 19] [%] | Potency [13] | Potency [14] | Potency [15] | activity change, negative = inhibition [16] | Potency [17]
CN1CCN(c2ncncc2-c2ccccc2Cl)CC1 | > 11.4 µM (inactive) | -12.3% (inactive) | 2.51 µM (active) | -1.1% (inactive) | > 46 µM (inactive) | > 46 µM (inactive) | inactive | inactive | 1.58 µM (active) | inactive | 4.87% (inactive) | -1.74% (inactive) | 8.31 | 3.53 | inactive | inactive | inactive | – | –
COCCn1c(=O)c(CCc2ccccc2)nc2cnc(Oc3ccc(OC)cc3)nc21 | > 11.4 µM (inactive) | -14.8% (inactive) | 15.8 µM (active) | -17% (inactive) | > 9.22 µM (inactive) | > 46 µM (inactive) | inactive | inactive | 3.16 µM (active) | inactive | – | -2.61% (inactive) | 5.1 | 2.19 | inactive | – | inactive | 2.36% (inactive) | inactive
COc1cccc(Cn2c(=O)c(C)nc3cnc(Nc4cccc(OC)c4)nc32)c1 | > 11.4 µM (inactive) | -28.7% (inactive) | – | -18.7% (inactive) | > 9.22 µM (inactive) | > 46 µM (inactive) | inactive | – | – | – | – | -5.29% (inactive) | 11.9 | 6.74 | – | inactive | inactive | 19% (inactive) | inactive
CN1CCN(c2ncc3nc(-c4ccc(F)cc4)c(=O)n(C4CC4)c3n2)CC1 | > 11.4 µM (inactive) | 9.67% (inactive) | 12.6 µM (active) | 18.6% (inactive) | > 9.22 µM (inactive) | > 46 µM (inactive) | inactive | inactive | inactive | – | – | -0.731% (inactive) | 7.24 | 4.22 | inactive | – | inactive | 24.4% (inactive) | inactive
Cc1ccccc1-c1ccc2ncnc(N3CCNCC3)c2c1 | > 11.4 µM (inactive) | – | 3.16 µM (active) | 9.45% (inactive) | > 46 µM (inactive) | > 46 µM (inactive) | inactive | inactive | – | inactive | – | 6.61% (inactive) | 4.98 | 8.2 | 31.6 µM (active) | – | inactive | -1.24% (inactive) | 20 µM (active)
CN1CCN(c2ncc3nc(-c4cccc(C#N)c4)c(=O)n(CCC#N)c3n2)CC1 | > 11.4 µM (inactive) | -12.4% (inactive) | inactive | 19.4% (inactive) | > 9.22 µM (inactive) | > 46 µM (inactive) | inactive | inactive | – | – | – | 4.89% (inactive) | -1.32 | 1.31 | inactive | – | inactive | 17.8% (inactive) | inactive

Reference: PubChem BioAssay (NCATS)
